We go through 1 sequence from paper PMC7862700, “An all-to-all approach to the identification of sequence-specific readers for epigenetic DNA modifications on cytosine”.

Common to all, as to experiment: DAPPL (digital affinity profiling via proximity ligation, sequencing); 10 mM Tris-HCl pH 7.5, 50 mM NaCl, 1 mM DTT, 4% glycerol, room temperature, 30 min; GST-TFs on glutathione beads, 16-mer random dsDNA library, 0.1% formaldehyde crosslink after washing; high values mean tight binding
One assay addresses T1, FLI1 (Homo sapiens, UniProt Q01543 1-452).
T1 sequence: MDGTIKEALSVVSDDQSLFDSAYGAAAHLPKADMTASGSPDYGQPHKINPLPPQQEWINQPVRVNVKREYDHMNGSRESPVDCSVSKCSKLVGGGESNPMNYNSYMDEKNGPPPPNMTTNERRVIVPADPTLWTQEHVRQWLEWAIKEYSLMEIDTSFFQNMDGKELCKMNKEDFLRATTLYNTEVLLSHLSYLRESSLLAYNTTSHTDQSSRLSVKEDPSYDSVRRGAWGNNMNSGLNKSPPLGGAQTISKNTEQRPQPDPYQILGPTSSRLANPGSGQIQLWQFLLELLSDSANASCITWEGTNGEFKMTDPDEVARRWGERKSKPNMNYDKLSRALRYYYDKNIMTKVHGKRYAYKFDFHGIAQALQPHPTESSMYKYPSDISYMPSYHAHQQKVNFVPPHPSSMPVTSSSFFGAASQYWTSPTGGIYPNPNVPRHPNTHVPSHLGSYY
The following applies: protein: recombinant; tags: N-terminal GST; dsDNA, one strand shown. The gist of the method: (§1)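 Pools of DNA-barcoded human transcription factors, expressed in yeast as GST fusions on glutathione beads and combined with a tag-only sample, were incubated with 200 nmole of a 16-mer random double-stranded DNA library. Incubation took 30 min at room temperature in Tris/NaCl/DTT/glycerol buffer and was followed by washing, 0.1% formaldehyde crosslinking, proximity ligation (BsaI/T4 ligase, 1 h, 37 °C), PCR amplification and sequencing on an Illumina NextSeq500. Binding signal is the ratio of a hexamer's read frequency for a factor to its frequency for the tag-only sample.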

A further assay addresses T2, ELK1 (Homo sapiens, UniProt P19419 1-428).
T2 sequence: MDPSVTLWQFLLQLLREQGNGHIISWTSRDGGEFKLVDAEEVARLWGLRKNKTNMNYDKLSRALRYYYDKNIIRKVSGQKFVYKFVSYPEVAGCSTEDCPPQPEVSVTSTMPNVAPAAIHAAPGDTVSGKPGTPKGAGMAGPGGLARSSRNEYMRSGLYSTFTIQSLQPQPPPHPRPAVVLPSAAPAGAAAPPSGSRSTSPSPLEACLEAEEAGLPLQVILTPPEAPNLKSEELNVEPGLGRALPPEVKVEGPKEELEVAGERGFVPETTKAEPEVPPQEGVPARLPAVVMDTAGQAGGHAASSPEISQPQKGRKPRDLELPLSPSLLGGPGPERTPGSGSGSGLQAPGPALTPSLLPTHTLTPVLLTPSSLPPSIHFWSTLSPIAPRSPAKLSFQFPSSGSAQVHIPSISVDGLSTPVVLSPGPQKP
To be noted: protein: recombinant; tags: N-terminal GST; dsDNA, one strand shown. The method, boiled down: as §1

A further assay has as its target T3, GABPA (Homo sapiens, UniProt Q06546 1-454).
T3 sequence: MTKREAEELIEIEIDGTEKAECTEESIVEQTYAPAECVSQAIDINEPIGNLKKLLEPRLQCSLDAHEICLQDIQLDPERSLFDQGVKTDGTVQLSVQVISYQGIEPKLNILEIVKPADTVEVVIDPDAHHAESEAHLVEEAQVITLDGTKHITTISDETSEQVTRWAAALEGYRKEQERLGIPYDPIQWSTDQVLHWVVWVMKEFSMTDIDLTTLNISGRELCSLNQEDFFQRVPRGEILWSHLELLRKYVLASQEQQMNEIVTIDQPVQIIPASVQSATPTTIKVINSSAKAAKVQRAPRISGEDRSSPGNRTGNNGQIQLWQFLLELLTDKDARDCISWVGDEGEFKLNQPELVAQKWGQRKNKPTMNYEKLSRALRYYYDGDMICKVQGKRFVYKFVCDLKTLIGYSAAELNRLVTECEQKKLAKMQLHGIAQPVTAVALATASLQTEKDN
To be noted: protein: recombinant; tags: N-terminal GST; dsDNA, one strand shown. The method, boiled down:
as §1

The next assay addresses T4, ERG (Homo sapiens, UniProt P11308 1-479).
T4 sequence: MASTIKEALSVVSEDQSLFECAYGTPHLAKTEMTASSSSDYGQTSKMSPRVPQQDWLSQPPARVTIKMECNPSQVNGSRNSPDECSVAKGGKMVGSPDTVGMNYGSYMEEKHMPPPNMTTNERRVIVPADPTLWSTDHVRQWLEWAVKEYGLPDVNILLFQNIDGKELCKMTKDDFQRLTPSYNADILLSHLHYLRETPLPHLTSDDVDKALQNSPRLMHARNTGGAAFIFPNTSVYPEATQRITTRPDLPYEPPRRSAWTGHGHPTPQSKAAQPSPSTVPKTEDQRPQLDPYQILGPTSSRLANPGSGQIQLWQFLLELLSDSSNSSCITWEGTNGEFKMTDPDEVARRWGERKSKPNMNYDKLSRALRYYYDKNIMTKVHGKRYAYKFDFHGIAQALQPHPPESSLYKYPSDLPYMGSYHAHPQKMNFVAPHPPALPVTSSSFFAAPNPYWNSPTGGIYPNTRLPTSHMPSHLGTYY
To be noted: protein: recombinant; tags: N-terminal GST; dsDNA, one strand shown. The gist of the method:
as §1

In a further assay the target is ELF1 (Homo sapiens, UniProt P32519 1-619). The following applies: protein: recombinant; tags: N-terminal GST; dsDNA, one strand shown. The gist of the method: as §1
Sequence of ELF1 (P32519 whole entry): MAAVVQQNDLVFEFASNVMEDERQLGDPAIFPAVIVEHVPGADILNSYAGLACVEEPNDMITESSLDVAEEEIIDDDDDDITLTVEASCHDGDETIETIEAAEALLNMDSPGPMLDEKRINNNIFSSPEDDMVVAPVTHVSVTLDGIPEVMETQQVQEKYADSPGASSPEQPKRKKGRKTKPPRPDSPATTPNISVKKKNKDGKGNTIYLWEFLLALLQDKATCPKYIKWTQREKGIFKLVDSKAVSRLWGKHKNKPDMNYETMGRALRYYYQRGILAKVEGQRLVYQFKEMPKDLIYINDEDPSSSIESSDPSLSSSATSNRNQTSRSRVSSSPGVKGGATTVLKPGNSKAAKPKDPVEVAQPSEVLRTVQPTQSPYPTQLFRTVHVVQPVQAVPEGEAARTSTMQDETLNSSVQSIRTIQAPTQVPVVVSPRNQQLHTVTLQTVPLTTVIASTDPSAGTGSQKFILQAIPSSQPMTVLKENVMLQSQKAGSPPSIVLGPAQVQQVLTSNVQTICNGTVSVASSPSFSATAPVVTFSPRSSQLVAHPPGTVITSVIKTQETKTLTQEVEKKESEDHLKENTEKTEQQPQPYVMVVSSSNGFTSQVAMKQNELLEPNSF
The target in another assay is T5, EHF (Homo sapiens, UniProt Q9NZC4 1-300).
T5 sequence: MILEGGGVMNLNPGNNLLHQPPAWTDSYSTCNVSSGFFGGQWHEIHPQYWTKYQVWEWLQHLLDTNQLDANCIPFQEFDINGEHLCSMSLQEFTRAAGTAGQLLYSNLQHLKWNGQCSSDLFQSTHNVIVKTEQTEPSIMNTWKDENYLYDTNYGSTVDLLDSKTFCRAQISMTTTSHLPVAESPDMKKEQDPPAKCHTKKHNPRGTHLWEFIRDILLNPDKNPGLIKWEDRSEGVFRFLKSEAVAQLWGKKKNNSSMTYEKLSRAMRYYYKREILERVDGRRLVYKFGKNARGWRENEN
To be noted: protein: recombinant; tags: N-terminal GST; dsDNA, one strand shown. The method, boiled down:
as §1

The next assay concerns the target SPI1 (Homo sapiens, UniProt P17947 1-270). The following applies: protein: recombinant; tags: N-terminal GST; dsDNA, one strand shown. The gist of the method: as §1
For the next assay, the target named is SPIB (Homo sapiens, UniProt Q01892 1-262). The following applies: protein: recombinant; tags: N-terminal GST; dsDNA, one strand shown. The method, boiled down: as §1
Sequence of SPIB (Q01892 whole entry): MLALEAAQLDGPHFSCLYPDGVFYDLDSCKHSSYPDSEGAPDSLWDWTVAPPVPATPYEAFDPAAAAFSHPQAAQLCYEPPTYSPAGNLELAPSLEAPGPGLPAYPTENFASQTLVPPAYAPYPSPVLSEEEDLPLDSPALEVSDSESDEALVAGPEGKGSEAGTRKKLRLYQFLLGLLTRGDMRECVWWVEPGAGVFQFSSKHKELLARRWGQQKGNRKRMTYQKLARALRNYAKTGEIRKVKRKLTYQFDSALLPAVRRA
A further assay addresses T6, ELK3 (Homo sapiens, UniProt P41970 1-407).
T6 sequence: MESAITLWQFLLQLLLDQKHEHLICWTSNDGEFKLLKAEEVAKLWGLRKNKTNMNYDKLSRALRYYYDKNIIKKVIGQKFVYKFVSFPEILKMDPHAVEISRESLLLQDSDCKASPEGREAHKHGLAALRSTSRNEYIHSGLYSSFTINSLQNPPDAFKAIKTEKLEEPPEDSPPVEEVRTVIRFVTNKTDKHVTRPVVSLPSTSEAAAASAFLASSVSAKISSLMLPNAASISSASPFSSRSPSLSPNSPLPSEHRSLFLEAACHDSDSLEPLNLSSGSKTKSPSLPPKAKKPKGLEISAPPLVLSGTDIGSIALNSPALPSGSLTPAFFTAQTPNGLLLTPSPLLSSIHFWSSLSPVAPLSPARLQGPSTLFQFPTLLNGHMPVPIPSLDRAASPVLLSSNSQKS
To be noted: protein: recombinant; tags: N-terminal GST; dsDNA, one strand shown. The gist of the method:
as §1

The target of another assay is T7, FEV (Homo sapiens, UniProt Q99581 1-238).
T7 sequence: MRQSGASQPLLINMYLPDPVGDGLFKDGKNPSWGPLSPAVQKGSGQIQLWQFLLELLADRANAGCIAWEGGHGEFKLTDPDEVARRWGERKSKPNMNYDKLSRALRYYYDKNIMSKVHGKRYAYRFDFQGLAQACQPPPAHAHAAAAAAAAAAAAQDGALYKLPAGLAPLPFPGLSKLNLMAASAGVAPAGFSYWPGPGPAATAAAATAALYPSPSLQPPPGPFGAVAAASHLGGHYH
The following applies: protein: recombinant; tags: N-terminal GST; dsDNA, one strand shown. The method, boiled down:
as §1

A further assay has as its target ETV5 (Homo sapiens, UniProt P41161 1-510). To be noted: protein: recombinant; tags: N-terminal GST; dsDNA, one strand shown. The gist of the method:
as §1

The target in another assay is HSF1 (Homo sapiens, UniProt Q00613 1-529). To be noted: protein: recombinant; tags: N-terminal GST; chain copies: 3; dsDNA, one strand shown. The method, boiled down:
as §1

The target of another assay is T8, SPIC (Homo sapiens, UniProt Q8N5J4 1-248).
T8 sequence: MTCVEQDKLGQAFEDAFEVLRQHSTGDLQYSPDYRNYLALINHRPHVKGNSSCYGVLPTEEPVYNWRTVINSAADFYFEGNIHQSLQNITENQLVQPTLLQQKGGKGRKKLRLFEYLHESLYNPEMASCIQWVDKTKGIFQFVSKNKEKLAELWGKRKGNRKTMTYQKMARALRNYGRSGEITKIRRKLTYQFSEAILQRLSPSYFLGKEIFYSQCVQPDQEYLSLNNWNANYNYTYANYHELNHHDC
To be noted: protein: recombinant; tags: N-terminal GST; dsDNA, one strand shown. The method, boiled down: as §1

The target of the next assay is ELF4 (Homo sapiens, UniProt Q99607 1-663). The following applies: protein: recombinant; tags: N-terminal GST; dsDNA, one strand shown. The gist of the method:
as §1

For the next assay, the target named is T9, ELK4 (Homo sapiens, UniProt P28324-2 1-405).
T9 sequence: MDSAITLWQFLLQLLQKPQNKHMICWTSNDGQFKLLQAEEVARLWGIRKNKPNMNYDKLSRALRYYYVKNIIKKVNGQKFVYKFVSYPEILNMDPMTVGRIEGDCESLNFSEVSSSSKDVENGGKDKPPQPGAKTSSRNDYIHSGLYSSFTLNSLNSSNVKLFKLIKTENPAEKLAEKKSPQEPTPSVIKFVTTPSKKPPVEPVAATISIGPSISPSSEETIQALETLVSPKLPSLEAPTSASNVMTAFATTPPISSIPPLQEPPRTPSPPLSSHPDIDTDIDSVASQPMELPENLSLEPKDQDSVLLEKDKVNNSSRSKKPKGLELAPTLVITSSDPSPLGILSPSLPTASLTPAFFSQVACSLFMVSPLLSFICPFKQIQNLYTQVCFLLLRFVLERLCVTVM
The following applies: protein: recombinant; tags: N-terminal GST; dsDNA, one strand shown. The method, boiled down: as §1

The next assay has as its target T10, ETV2 (Homo sapiens, UniProt O00321 1-342).
T10 sequence: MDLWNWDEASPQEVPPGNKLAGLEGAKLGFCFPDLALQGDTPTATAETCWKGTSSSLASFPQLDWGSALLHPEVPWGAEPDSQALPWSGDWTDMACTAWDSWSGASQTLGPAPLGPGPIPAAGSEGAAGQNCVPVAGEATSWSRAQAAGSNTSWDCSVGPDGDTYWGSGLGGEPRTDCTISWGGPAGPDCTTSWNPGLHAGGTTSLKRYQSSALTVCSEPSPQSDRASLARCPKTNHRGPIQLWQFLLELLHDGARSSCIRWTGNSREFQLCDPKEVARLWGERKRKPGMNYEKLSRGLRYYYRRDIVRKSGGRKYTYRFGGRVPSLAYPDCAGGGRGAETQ
To be noted: protein: recombinant; tags: N-terminal GST; dsDNA, one strand shown. The method, boiled down:
as §1

In another assay the target is T11, ELF3 (Homo sapiens, UniProt P78545 1-371).
T11 sequence: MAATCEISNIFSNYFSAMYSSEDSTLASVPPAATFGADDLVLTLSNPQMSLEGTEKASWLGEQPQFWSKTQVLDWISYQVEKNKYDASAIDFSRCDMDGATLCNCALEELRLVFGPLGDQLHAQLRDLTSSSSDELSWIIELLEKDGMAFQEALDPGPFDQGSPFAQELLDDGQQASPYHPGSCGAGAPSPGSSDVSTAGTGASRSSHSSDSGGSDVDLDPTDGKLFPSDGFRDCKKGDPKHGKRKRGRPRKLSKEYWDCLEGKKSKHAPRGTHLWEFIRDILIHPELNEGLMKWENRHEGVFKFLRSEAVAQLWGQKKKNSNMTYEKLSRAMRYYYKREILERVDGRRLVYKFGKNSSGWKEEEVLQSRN
The following applies: protein: recombinant; tags: N-terminal GST; dsDNA, one strand shown. The gist of the method:
as §1

The next assay concerns the target ETV1 (Homo sapiens, UniProt P50549 1-477). To be noted: protein: recombinant; tags: N-terminal GST; dsDNA, one strand shown. The method, boiled down:
as §1

Sequence of HSF1 (Q00613 whole entry): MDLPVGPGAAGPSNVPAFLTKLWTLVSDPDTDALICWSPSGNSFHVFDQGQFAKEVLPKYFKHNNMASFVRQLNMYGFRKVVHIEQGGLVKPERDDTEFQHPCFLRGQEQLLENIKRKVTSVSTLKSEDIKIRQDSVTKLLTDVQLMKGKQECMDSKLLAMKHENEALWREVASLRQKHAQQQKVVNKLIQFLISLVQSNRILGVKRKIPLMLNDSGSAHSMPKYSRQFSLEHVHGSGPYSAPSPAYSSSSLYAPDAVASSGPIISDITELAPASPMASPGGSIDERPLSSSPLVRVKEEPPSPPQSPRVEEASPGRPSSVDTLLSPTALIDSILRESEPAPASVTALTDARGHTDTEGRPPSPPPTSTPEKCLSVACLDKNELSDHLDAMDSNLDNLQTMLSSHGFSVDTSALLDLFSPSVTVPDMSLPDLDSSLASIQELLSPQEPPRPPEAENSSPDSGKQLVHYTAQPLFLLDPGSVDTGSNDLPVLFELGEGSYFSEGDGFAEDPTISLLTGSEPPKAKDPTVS
Sequence of ELF4 (Q99607 whole entry): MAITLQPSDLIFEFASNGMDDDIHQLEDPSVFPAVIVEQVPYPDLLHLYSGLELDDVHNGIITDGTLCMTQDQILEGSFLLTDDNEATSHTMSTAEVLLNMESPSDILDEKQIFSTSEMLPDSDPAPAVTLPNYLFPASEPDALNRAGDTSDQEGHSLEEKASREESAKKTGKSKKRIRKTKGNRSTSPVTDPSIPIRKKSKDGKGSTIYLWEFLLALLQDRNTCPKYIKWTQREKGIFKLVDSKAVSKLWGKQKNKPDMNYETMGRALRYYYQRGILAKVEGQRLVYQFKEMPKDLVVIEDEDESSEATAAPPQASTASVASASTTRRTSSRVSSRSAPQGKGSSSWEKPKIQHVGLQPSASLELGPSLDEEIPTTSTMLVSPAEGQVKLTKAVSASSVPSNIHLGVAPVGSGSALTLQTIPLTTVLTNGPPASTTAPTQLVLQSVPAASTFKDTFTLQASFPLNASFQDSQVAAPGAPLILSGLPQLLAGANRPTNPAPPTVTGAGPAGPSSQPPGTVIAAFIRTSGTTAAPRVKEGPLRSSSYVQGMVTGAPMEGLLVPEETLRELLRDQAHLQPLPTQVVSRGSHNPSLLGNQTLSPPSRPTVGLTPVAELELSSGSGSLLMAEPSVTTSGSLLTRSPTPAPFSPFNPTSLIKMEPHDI
Sequence of ETV5 (P41161 whole entry): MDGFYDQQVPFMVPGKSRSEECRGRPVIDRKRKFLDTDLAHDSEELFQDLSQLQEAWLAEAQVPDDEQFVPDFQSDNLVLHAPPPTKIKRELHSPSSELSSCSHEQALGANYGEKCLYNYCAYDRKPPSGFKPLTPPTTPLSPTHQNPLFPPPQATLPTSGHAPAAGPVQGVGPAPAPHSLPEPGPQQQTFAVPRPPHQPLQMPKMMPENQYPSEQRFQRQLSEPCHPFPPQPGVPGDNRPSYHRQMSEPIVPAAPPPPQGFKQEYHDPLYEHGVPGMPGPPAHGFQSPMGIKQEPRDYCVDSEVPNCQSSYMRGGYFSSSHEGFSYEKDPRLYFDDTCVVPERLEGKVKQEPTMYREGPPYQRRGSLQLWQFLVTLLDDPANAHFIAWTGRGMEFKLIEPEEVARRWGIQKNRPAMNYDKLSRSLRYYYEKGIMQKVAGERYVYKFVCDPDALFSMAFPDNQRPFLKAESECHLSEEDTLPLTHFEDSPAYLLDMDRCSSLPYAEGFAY
Sequence of ETV1 (P50549 whole entry): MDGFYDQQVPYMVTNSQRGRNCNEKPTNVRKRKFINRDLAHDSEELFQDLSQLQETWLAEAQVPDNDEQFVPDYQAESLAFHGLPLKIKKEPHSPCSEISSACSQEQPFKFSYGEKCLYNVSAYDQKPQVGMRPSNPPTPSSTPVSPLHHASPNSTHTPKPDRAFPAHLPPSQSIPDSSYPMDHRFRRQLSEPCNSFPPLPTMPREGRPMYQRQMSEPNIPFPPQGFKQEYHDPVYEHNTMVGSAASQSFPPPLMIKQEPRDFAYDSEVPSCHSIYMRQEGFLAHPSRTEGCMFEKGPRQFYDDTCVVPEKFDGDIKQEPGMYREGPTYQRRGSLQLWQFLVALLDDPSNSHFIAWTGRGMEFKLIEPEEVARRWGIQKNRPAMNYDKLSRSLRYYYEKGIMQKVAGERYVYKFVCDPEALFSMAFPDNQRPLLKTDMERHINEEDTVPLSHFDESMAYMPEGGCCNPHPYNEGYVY

For the sequence GCTATG, the binding signal is 1.16 fold enrichment (6-mer frequency, TF over GST control) with FLI1; 1.13 fold enrichment (6-mer frequency, TF over GST control) with ELK1; 1.26 fold enrichment (6-mer frequency, TF over GST control) in the assay with GABPA; 1.11 fold enrichment (6-mer frequency, TF over GST control) with ERG; 1.22 fold enrichment (6-mer frequency, TF over GST control) with ELF1; 1.21 fold enrichment (6-mer frequency, TF over GST control) with EHF. In addition, the binding signal is 1.13 fold enrichment (6-mer frequency, TF over GST control) with SPI1; 1.31 fold enrichment (6-mer frequency, TF over GST control) with SPIB; 1.15 fold enrichment (6-mer frequency, TF over GST control) with ELK3; 1.15 fold enrichment (6-mer frequency, TF over GST control) with FEV; 1.13 fold enrichment (6-mer frequency, TF over GST control) with ETV5; 1.07 fold enrichment (6-mer frequency, TF over GST control) with HSF1. Further, the binding signal with SPIC is 1.22 fold enrichment (6-mer frequency, TF over GST control); with ELF4 it was 1.08 fold enrichment (6-mer frequency, TF over GST control); with ELK4 it was 1.15 fold enrichment (6-mer frequency, TF over GST control); with ETV2 it was 1.38 fold enrichment (6-mer frequency, TF over GST control); with ELF3, 1.18 fold enrichment (6-mer frequency, TF over GST control); with ETV1 it was 1.17 fold enrichment (6-mer frequency, TF over GST control).
